Consider 22 compounds from PubChem BioAssay (NCI).

About 83,000 compounds went through this panel and 20% of them were active in at least one assay; those are over-represented in the sample as a whole.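 Step 1: grow cells in 96-well plates. Step 2: add test compound at a single concentration. Step 3: incubate 48 h. Step 4: record percent growth.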 Calls of active or inactive are those of the source. Rule for the calls: active = growth percent below 10; inactive = the rest.

The test relates to U251 CNS. Nature of the test: NCI-60 one-dose screen, 48 h (100 = growth as untreated, 0 = no growth, -100 = all killed). Conditions: 10 µM unless noted.
Turning to `CCCCCCCCCCCCNC(=O)N[C@H](C(=O)N[C@H]1/C=C/OCCNC(=O)/C=C/[C@H](C(C)C)NC1=O)C(C)C`, the growth is 43.2% (inactive).

Turning to `COc1ccc2c(c1)sc1nc(-c3ccccc3)c(-c3cccc4ccccc34)n12`, the growth was 21.3% (inactive).

Consider `O=C(O)CSc1ccc(NCc2oc(CO)cc(=O)c2O)cc1`, for which the growth is 103% (inactive).

In the case of `Oc1ccc(-c2nnc3c4[nH]ccc4ncn23)cc1`, the growth was 102% (inactive).

For the compound `COc1cccc(N2CCN(c3ncnc4cc[nH]c34)CC2)c1`, the growth is 66.9% (inactive).

On to `NC(N)=NC1CCCCC1`, for which the growth is 89.9% (inactive).

As for `COc1cc(CN(c2ccc(C)cc2)C2OC(=O)c3ccccc32)cc(OC)c1OC` (configuration not stated), the growth is 32.3% (inactive).

As for `CC(C)(C)OC[C@@H]1N=C(c2ccc(Br)cc2)Nc2nc3ccccn3c2C1=O`, the growth was 63.5% (inactive).

Take `Cc1ccc(Nc2cc(Cl)c([N+](=O)[O-])cc2[N+](=O)[O-])cc1`: the growth is 25.8% (inactive).

Take `N/C(=C\C(=O)n1nc(-c2ccccc2)cc1N)c1ccccc1`: the growth was 36.7% (inactive).

Take `Nc1nc(N)c2cc(NCc3ccc(Cl)c(Cl)c3)ccc2n1`: the growth is -94.5% (active).

Take `Cn1c(-c2ccccc2)cc(=O)n1-c1ccccc1`: the growth is 109% (inactive).

`O=C(Nc1ccncc1)C(=O)c1cn(S(=O)(=O)c2cccc(Cl)c2F)c2ccccc12`: the growth is 73.6% (inactive).

In the case of `O=C(CSc1nnc(Cc2ccccc2Nc2c(Cl)cccc2Cl)n1-c1ccccc1)N1N=C(c2ccc3ccccc3c2)CC1c1ccc(Cl)cc1` (configuration not stated), the growth was 98.3% (inactive).

For `CSc1ccc(/C=C2\C=C(CC(=O)NCc3ccc(C(=O)c4ccccc4)cc3)c3cc(F)ccc32)cc1`, the growth was -2.89% (active).

Regarding `C=C1C(=O)O[C@H]2[C@H]1CC/C(COC(=O)NCc1ccc(Cn3c(=O)sn(CCCl)c3=O)cc1)=C\CC[C@@]1(C)O[C@@H]21`, the growth was 78.7% (inactive).

Turning to `O=C(O/C(=C/c1ccccc1)C(F)(F)F)c1ccccc1`, the growth was 102% (inactive).

In the case of `COc1ccc(N=C2CSc3nnc(-c4cc(F)c(Cl)cc4Cl)n3N2)cc1`, the growth is -52.2% (active).

`CCCCCCCCN(CCCCCCCC)C(=O)CCl`: the growth was 101% (inactive).

Turning to `CC(C)(CCc1ccccn1)C(=O)CCCc1ccccn1`, the growth was 100% (inactive).

For `Cn1cnc([N+](=O)[O-])c1S(=O)(=O)Oc1ccccc1`, the growth was 90.5% (inactive).

For `CCOC(=O)C1=C(C)NC(=S)NC1c1ccccc1` (configuration not stated), the growth was 105% (inactive).
